From PubChem BioAssay
A selection: hits, their analogues and other compounds. The true share with any hit is near 19%.
TDP1 inh: inhibitors of human tyrosyl-DNA phosphodiesterase TDP1; 350,000 compounds, 0.28% hits; Potency, µM (top dose mostly 130 µM), inactives show at the top dose activity change, negative = inhibition, most hits filed as inhibitors; recombinant TDP1, AlphaScreen DNA substrate cleavage; also: nearly all actives have a fitted effect of over 40% in size
Target sequence (Q9NUW8 whole entry, looked up): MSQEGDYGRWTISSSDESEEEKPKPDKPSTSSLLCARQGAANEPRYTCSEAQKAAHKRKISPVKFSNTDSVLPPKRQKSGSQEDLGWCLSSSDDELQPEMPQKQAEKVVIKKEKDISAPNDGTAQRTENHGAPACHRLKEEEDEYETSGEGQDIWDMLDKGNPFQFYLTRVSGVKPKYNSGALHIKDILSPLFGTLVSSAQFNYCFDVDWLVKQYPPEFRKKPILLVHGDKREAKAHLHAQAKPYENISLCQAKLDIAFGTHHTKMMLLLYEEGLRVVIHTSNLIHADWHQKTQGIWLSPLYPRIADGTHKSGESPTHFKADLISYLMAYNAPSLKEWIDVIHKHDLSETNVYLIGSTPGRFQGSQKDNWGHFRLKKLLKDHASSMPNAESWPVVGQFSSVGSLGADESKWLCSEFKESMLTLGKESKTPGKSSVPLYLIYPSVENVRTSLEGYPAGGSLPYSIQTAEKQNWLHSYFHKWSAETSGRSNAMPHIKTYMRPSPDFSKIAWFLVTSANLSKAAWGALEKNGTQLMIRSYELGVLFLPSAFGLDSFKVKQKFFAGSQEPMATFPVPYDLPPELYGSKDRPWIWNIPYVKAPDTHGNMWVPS
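AlphaScreen read-out: signal falls as enzyme removes the 3' tyrosine-FITC from a 5'-biotinylated DNA oligo (15 nM, 5 min, RT). Enzyme was E. coli-made recombinant Tdp1 at 1 nM, exposed to compound for 15 min beforehand; beads 10 ug/ml, 10 min.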
TDP1 cell CPT: DT40-hTDP1 cell growth loss with CPT; chicken DT40 Tdp1-/-;hTDP1 cells + 20 nM CPT, ATP luminescence, 48 h; Potency, µM (series often up to 46.2 µM), for inactives: at the highest dose activity change, negative = growth inhibition, most hits filed as inhibitors; 420,000 compounds, 12% hits; also: nearly all actives have a fitted effect of over 55% in size
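Chicken DT40 Tdp1-/- cells complemented with human TDP1, 400 cells/well, exposed to compounds plus 20 nM camptothecin for at least 48 h at 37 C; viability read as ATP content by CellTiter-Glo luminescence.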
RORgamma inh: inhibitors of mouse ROR gamma transcriptional activity; 310,000 compounds, 5.4% hits; AID 2551; P51450; Drosophila S2 Gal4-RORgamma UAS-luciferase reporter, 20 h; Potency, µM (doses to about 53.6 µM), for inactives: top-dose activity change, negative = inhibition, usual class: inhibitors; also: nearly all actives have a fitted effect of over 60% in size
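Compounds are pin-transferred onto Drosophila Schneider cells expressing a copper-inducible Gal4–ROR gamma transactivation domain fusion. After 1 hr, copper sulfate is added to 700 uM final; luciferase is read 20 hr later.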
TDP1 cell noCPT: qHTS for Inhibitors of human tyrosyl-DNA phosphodiesterase 1 (TDP1): qHTS in cells in absence of CPT | DT40 Tdp1-/- hTDP1 cells, no CPT, ATP luminescence, 48 h | Potency, µM (top dose mostly 46.2 µM), without a hit: at the top dose activity change, negative = growth inhibition, hits mostly inhibitors | 420,000 compounds, 15% hits; also: nearly all actives have a fitted effect of over 55% in size
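Seeded 400 DT40-hTDP1 cells/well (vehicle DMSO, no 20 nM CPT); pinned compounds; ≥48 hr at 37 °C; CellTiter-Glo luminescence as viability measure.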
Gal4-VP16 FLuc: counter-screen for ROR gamma inhibitors: Gal4-VP16 reporter; Drosophila S2 Gal4-VP16 UAS-luciferase, luminescence, 20 h; Potency, µM (top dose mostly 53.6 µM), without a hit: at the top dose activity, negative = inhibition, actives largely listed as inhibitors; 310,000 compounds, 3.5% hits; AID 2546;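 also: Gal4-VP16 expression switched on by copper sulfate through the metallothionein promoter; nearly all actives have a fitted effect of over 50% in size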
* marks the source's active call; other numbers are inactive results; ? = inconclusive; / = no result given; [ ] = remark or other dose. Calls follow the shape of the dose curve; as a rule, active = well fitted curve in the direction sought with a large enough effect; inconclusive = small, poorly fitted or top-dose-only effect, or another doubt; inactive = no such curve, though single readings can be large; an effect the other way counts as inactive or inconclusive. % is scaled to controls: 0 for no effect and ±100 for the full control effect; potency is read from the fitted curve at half-maximal effect.

SMILES	TDP1 inh	TDP1 cell CPT	RORgamma inh	TDP1 cell noCPT	Gal4-VP16 FLuc
CCOCCCn1c(=NC(C)=O)c(C#N)cc2c(=O)n3cccc(C)c3nc21	5%	8%	-16%	?	-1%
Cc1c(CCO)sc[n+]1CC(=O)c1ccc(F)cc1	/	-13%	/	-5%	/
Cc1ccc(CC(Cc2nc3ccccc3[nH]2)c2nc3ccccc3[nH]2)cc1 (stereo not given)	14%[56.1 µM]	27µM*	?	27µM*	?
CCN(CC)C(=O)c1[nH]cnc1C(=O)NCc1ccc(CNC(=O)OC(C)(C)C)cc1	0%	?	/	-20%	/
Cc1sc2nc(C(C)C)nc(SCC(=O)NC3CC3)c2c1C	5%[0.0935 µM]	16µM*	0%	16µM*	?
Cc1noc(C)c1C(=O)Nc1ccc(-n2ccc(C(F)(F)F)n2)cc1	/	-30%	?	?	-27%
Cc1csc(=Nc2c(C)n(C)n(-c3ccccc3)c2=O)n1Cc1ccccc1	9%	-19%	16%	?	5%
N#Cc1c(C#N)c(SSc2c(C#N)c(C#N)c(N)n2-c2ccccc2)n(-c2ccccc2)c1N	/	4.6µM*	/	4.6µM*	/
CCCCn1c(=NC(C)=O)c(C#N)cc2c(=O)n3cccc(C)c3nc21	/	-29%	/	18µM*	/
COC(=O)c1ccc(C(=O)OC)c(NC(=O)COC(=O)CC2CC3CCC2C3)c1 (stereo not given)	0%	?	-23%	23µM*	-7%
CCOC(=O)c1ccc(S(=O)(=O)N2CCN(C(=O)c3cccc(S(=O)(=O)N4CC(C)OC(C)C4)c3)CC2)cc1 (stereo not given)	/	16µM*	/	9.2µM*	/
C/C(CC(=O)Nc1cccc(C(F)(F)F)c1)=N/NC(=O)C(=O)NCCO	9%	-8%	35%	-18%	24%
C[C@@H]1CN([C@H](C)CO)C(=O)c2cc(NC(=O)Nc3ccc(F)cc3)ccc2O[C@H]1CN(C)C(=O)Nc1ccc(C(F)(F)F)cc1	2%	16µM*	/	21µM*	/
CN(C)c1nc(OCCNC(=O)Nc2ccccc2)nc(N2CCOCC2)n1	5%	23µM*	-2%	-78%	-2%
COc1ccc(Oc2nc3c(c(=O)n(C)c(=O)n3C)n2Cc2ccccc2Cl)cc1	-2%	?	/	13µM*	/
CC(C)c1onc(C(=O)NC2CCCC2)c1[N+](=O)[O-]	7%	?	-1%	?	0%
CCCCCn1c(CCNC(=O)c2cccs2)nc2ccccc21	9%	?	?	?	3%
Cc1ccc(C)c(NC(=O)Cn2nnc(C(=O)NCc3ccco3)c2N)c1	-3%	1.3µM*	-10%	1.2µM*	-12%
Cc1nn2cc(-c3ccccc3)nc2s1	1%	-7%	11µM*	-18%	?
Cc1cccc(C)c1N1C(=O)c2ccccc2NC(=O)C1C(=O)Nc1ccc(N2CCOCC2)cc1 (stereo not given)	/	?	/	15µM*	/
O=C(NCCN1CCC(n2c(=O)[nH]c3ccccc32)CC1)c1ccc(F)c(F)c1	/	0.33µM*	/	-35%	/
C=CCc1ccc(O)c(-c2ccc(O)c(CC=C)c2)c1	13%	?	?	18µM*	22µM*
N/C(=N\OC(=O)c1ccc(Cl)c(Cl)c1)c1cccc(CSc2ccccn2)c1	0%	-1%	-5%	-26%	-3%
Cc1ccc(C(=O)CC(=O)c2cccc(F)c2)c(O)c1	8%	7.3µM*	11µM*	6.5µM*	?
Cc1cccc(OCCN2CSC(=S)N(C)C2)c1	2%	4.6µM*	13µM*	3.3µM*	14µM*
SMILES	TDP1 inh	TDP1 cell CPT	RORgamma inh	TDP1 cell noCPT	Gal4-VP16 FLuc
O=C(Nc1cccc2ncccc12)C12CC3CC(CC(C3)C1)C2	1%	-10%	27%	?	12%
CCOc1ccccc1NC(=O)C(NCC1(N2CCCCC2)CCCCC1)c1ccccc1 (stereo not given)	1%	?	-4%	16µM*	-10%
O=C(Nc1ccc(Cl)c(C(F)(F)F)c1)[C@@H]1CC=C[C@@H]2CCN(C3CCCCC3)C(=O)[C@@H]21	/	?	/	16µM*	/
CSc1nnc(-c2sc(-c3ccccc3)nc2C)n1C	0%	-4%	-1%	-17%	-13%
CCCC(=O)OCC(=O)Nc1cc([N+](=O)[O-])ccc1OC	0%	2%	3%	?	-2%
CCCn1c(CCCNC(=O)c2ccccc2OC)nc2ccccc21	6%	?	/	18µM*	/
Cc1cc(C)c(NC(=O)COC(=O)Cc2ccsc2)c(C)c1	-3%	?	-15%	-21%	0%
Nc1ccc(-n2nnnc2CN2CCOCC2)cc1	1%	11%	-8%	-2%	0%
CCCC[C@H]1COCCS(=O)(=O)N1Cc1ccc(C)cc1	/	?	-9%	26µM*	5%
O=C(Cn1nc2c(cc1=O)CCCC2)Nc1ccc(F)cc1F	2%	-11%	/	-10%	/
COC(=O)[C@@H]1CCCN1C(=O)c1cc(NC(=O)C2CCC2)c2c(c1)nc(-c1ccncc1)n2C	/	-21%	/	-13%	/
Fc1ccc(/C=C/c2nnc(-c3cccs3)o2)cc1	-4%	7%	-9%	-23%	-17%
COc1cccc(NC(=O)C(Sc2nnc3ccccn23)c2ccccc2)c1 (stereo not given)	0%	-19%	-7%	-29%	1%
CS(=O)(=O)NC1CCN(Cc2ccccc2)CC1	8%	2%	-17%	3%	-3%
CCC(CO)Oc1cc(NCc2ccc(C(C)(C)C)cc2)c2ncn(C(C)C)c2c1 (stereo not given)	7%	13µM*	/	15µM*	/
Cc1ccc(-c2ccc(SCC(=O)Nc3ccc4c(c3)OCCO4)nn2)cc1	-3%	?	-10%	?	-16%
CCN(CC)C(=O)[C@H]1CC(CC(=O)NCc2ccc(OC)c(OC)c2)C(=O)N2CCc3c([nH]c4ccccc34)[C@]12C (stereo not given in full)	1%	?	/	?	/
COC(=O)Cc1cnc(NC(=O)C2C3CCC(C3)C2C(=O)O)s1 (stereo not given)	-2%	17%	1%	2%	0%
Cc1ccc(NS(C)(=O)=O)c(C(=O)c2ccccc2)c1	3%	2%	4%	-5%	-1%
COc1ccc(CCNC(=O)C(=O)NCC2OCCN2S(=O)(=O)c2ccc(Br)cc2)cc1 (stereo not given)	8%	-4%	36%	0%	?
O=c1nc2sc3ccccc3n2c(=O)n1-c1ccc(Cl)c(Cl)c1	/	?	/	10µM*	/
